Assay results reported in PubChem BioAssay (EPA / NIEHS).
Several values for one entry are separate records, joined by “and”; a condition that tells them apart may be missing. Equal values may be shown once. Records with an inconclusive call do not appear. Some structures have more than one record in an assay (separate samples or runs), and their calls can disagree. Activity calls are given as the source filed them. How the source made its calls, unless noted: active means hit-call score of the fitted dose curve at least 0.9, where 1 is the maximum; inconclusive means response in the unintended direction; inactive means score below 0.9.

Tests used:
[1] = system: guinea pig Dopamine Transporter (DAT), gene 100714898; assay: NVS_TR_gDAT: NovaScreen (NVS) Transporter Assay for guinea pig Dopamine Transporter (DAT) (AID 2283369);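 further: active compounds lower bound radioligand signal relative to DMSO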
Summary of the method: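 Scintillation counts of filter-retained radioligand report binding to guinea pig striatal membranes after 2 h. Activity scored as signal loss relative to DMSO, first at 25 uM in duplicate, then in concentration series to 50 uM.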

[2] = target: human Dopamine Transporter (DAT), SLC6A3 (gene 6531) (UniProt Q01959); assay: NVS_TR_hDAT: NovaScreen (NVS) Transporter Assay for human Dopamine Transporter (DAT) (AID 2283374);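 further: activity means loss of bound radioligand signal relative to DMSO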
Summary of the method: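 Cell-free radioligand binding to extracted human DAT protein, read 1 h after dosing by filter-based scintillation counting. Loss of specific binding scored against DMSO baseline; primary screen in duplicate at 25 uM, actives then run in concentration series.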

[3] = target: Estrogen receptor beta (Homo sapiens) (UniProt Q92731); assay: OT_ER_ERbERb_1440: Odyssey Thera (OT) 24-hour HEK293T Protein-Complementation Assay for Estrogen Receptor-beta/-beta Homodimer (AID 2283380);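 further: fluorescence gain from ER beta LBD homodimer complementation read by laser scanning cytometry; scored as signal increase over DMSO baseline for both agonists and antagonists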
Summary of the method: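 HEK293T cells stably expressing human ER-beta LBD (aa 310-547) PCA homodimer pair, dosed 24 h; formaldehyde-fixed, Draq5-stained. Readout: increase in nuclear (agonist) or nuclear plus cytoplasmic (antagonist) fluorescence intensity versus DMSO, gain-of-signal fitting.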

[4] = target: Retinoic acid receptor RXR-alpha (Homo sapiens) (UniProt P19793); assay: OT_NURR1_NURR1RXRa_0480: Odyssey Thera (OT) 8-hour HEK293T Protein Complementation Assay for Nurr1/retinoid X receptor (RXR) (AID 2283385)
Summary of the method: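 Compounds are applied to HEK293T cells carrying Nurr1 and RXRα linked to reporter fragments. After 8 h, fluorescence intensity reports heterodimer formation, with DMSO as baseline.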

[5] = target: Retinoic acid receptor RXR-alpha (Homo sapiens) (UniProt P19793); assay: OT_NURR1_NURR1RXRa_1440: Odyssey Thera (OT) 24-hour HEK293T Protein Complementation Assay for Nurr1/retinoid X receptor (RXR) (AID 2283386)
Summary of the method: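 Measured as fluorescence from a reconstituted split reporter, this 24 h HEK293T complementation assay scores compound-induced gain of Nurr1/RXRα association relative to DMSO.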

[6] = target: Peroxisome proliferator-activated receptor gamma (Homo sapiens) (UniProt P37231); assay: OT_PPARg_PPARgSRC1_0480: Odyssey Thera (OT) 8-hour Protein-Complementation Assay for Peroxisome Proliferator-activated Receptor Gamma / SRC-1 Co-activator (AID 2283387);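 further: nuclear to cytoplasmic split Venus YFP fluorescence ratio reporting PPARg SRC-1 interaction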
Summary of the method: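 Read-out: 488 nm N/C fluorescence ratio from complemented Venus YFP fragments, ≥350 cells per image, gain-of-signal fitted against DMSO baseline. Fusions of PPARg/SRC-1 with IFP1/IFP2 expressed transiently in HEK293T; compounds applied 8 h.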

[7] = CEETOX_H295R_OHPREG: CeeTox H295R High-throughput Steroidogenesis Assay for OH-Pregnenolone (OHPREG) (AID 2283434; active means hit-call score of the fitted dose curve at least 0.9, where 1 is the maximum; inactive means score below 0.9); conditions: actives raise or lower the signal
Summary of the method: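 Human adrenal H295R cells were prestimulated 48 h with 10 uM forskolin, then exposed 48 h to chemical in 0.1% DMSO. Medium 17alpha-hydroxypregnenolone was quantified by HPLC-MS/MS after MTBE extraction; bidirectional fitting versus DMSO baseline.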

[8] = CEETOX_H295R_OHPROG: CeeTox H295R High-throughput Steroidogenesis Assay for OH-Progesterone (OHPROG) (AID 2283435; active means hit-call score of the fitted dose curve at least 0.9, where 1 is the maximum; inactive means score below 0.9;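 on AC50: 17alpha-hydroxyprogesterone secreted into medium measured by HPLC-MS/MS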); conditions: actives raise or lower the signal
Summary of the method: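 Secreted 17alpha-hydroxyprogesterone is read by tandem MS from media of forskolin-primed H295R cells dosed with chemical for 48 h. Activity is fitted in both directions against DMSO baseline; cytotoxic concentrations are re-tested diluted.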

[9] = target: human Norepinephrine Transporter (NET), SLC6A2 (gene 6530) (UniProt P23975); assay: NVS_TR_hNET: NovaScreen (NVS) Transporter Assay for human Norepinephrine Transporter (NET) (AID 2283377);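 further: cell-free membrane protein extracted from CHO cells expressing human NET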
Summary of the method: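 Radioligand binding to human NET in cell-free CHO-derived protein preparations, read by filter-based scintillation counting 1 hour after dosing. Loss of signal versus DMSO baseline indicated displacement; primary screening in duplicate at 25 uM, actives then titrated.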

[10] = target: Estrogen receptor (Homo sapiens) (UniProt P03372); assay: OT_ERa_GFPERaERE_0480: Odyssey Thera (OT) 8-hour HeLa Transcription Induction Assay for Estrogen Receptor (AID 2283381; active means hit-call score of the fitted dose curve at least 0.9, where 1 is the maximum; inactive means score below 0.9)
Summary of the method: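 Cells (HeLa) receive compound; after 8 h, reporter fluorescence is imaged and quantified by high-content analysis. Gain-of-signal relative to DMSO gives the endpoint.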

[11] = target: Estrogen receptor (Homo sapiens) (UniProt P03372); assay: OT_ERa_GFPERaERE_0120: Odyssey Thera (OT) 2-hour HeLa Transcription Induction Assay for Estrogen Receptor (AID 2283382)
Summary of the method: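 Measures ESR1 pathway reporter gain-of-signal in HeLa cells after a 2-hour treatment, detected as fluorescent protein induction by microscopy, DMSO as baseline.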

[12] = target: rat Androgen Receptor (AR), Ar (gene 24208) (UniProt P15207); assay: NVS_NR_rAR: NovaScreen (NVS) Nuclear Receptor Binding Assay for rat Androgen Receptor (AR) (AID 2283366)
Summary of the method: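 Cell-free radioligand binding on extracts of prostate from testosterone-pretreated rats, read by filter-based scintillation counting 18 h after dosing. Loss of bound signal fitted positively versus DMSO; primary screen in duplicate at 25 uM, actives followed up in concentration series.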

[13] = CEETOX_H295R_ANDR: CeeTox H295R High-throughput Steroidogenesis Assay for Androstenedione (ANDR) (AID 2283436; active means hit-call score of the fitted dose curve at least 0.9, where 1 is the maximum; inactive means score below 0.9); conditions: actives raise or lower the signal
Summary of the method: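 H295R human adrenal cells (passages ≤10) were exposed to test chemicals for 48 h; androstenedione in medium was MTBE-extracted and quantified by HPLC-MS/MS against a 7-point standard curve. Bidirectional fitting used DMSO as baseline.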

[14] = target: Peroxisome proliferator-activated receptor gamma (Homo sapiens) (UniProt P37231); assay: NVS_NR_hPPARg: NovaScreen (NVS) Nuclear Receptor Binding Assay for human Peroxisome Proliferator-activated Receptor gamma (PPARg) (AID 2283370)
Summary of the method: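 Chemicals were tested first in duplicate at 25 uM, then in concentration series if active. Binding to cell-free PPARg protein was measured by fluorescence polarization after 2 h, with loss of signal scored against DMSO.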

[15] = target: Peroxisome proliferator-activated receptor gamma (Homo sapiens) (UniProt P37231); assay: OT_PPARg_PPARgSRC1_1440: Odyssey Thera (OT) 24-hour Protein-Complementation Assay for Peroxisome Proliferator-activated Receptor Gamma/ SRC-1 Co-activator (AID 2283388);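 further: nuclear to cytoplasmic ratio of reconstituted Venus YFP fluorescence in fixed imaged cells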
Summary of the method: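 Protein-fragment complementation between PPARg and coactivator SRC-1 was measured by fluorescence imaging in transiently transfected HEK293T cells after 24 h treatment. Signal was quantified as N/C ratio in the 488 nm channel, with DMSO as negative control.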

[16] = target: rat Serotonin Transporter (SERT), Slc6a4 (gene 25553) (UniProt P31652); assay: NVS_TR_rSERT: NovaScreen (NVS) Transporter Assay for rat Serotonin Transporter (SERT) (AID 2283375)
Summary of the method: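 Filtration-based radiodetection quantified loss of specific radioligand binding in rat forebrain membranes after 1 hour of chemical exposure, relative to DMSO. Chemicals were first tested in duplicate at 25 uM.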

[17] = target: Agonist Androgen Response Element (ARE), AR (gene 367) (UniProt P10275); assay: OT_AR_ARELUC_AG_1440: Odyssey Thera (OT) 24-hour CHO-K1 Luciferase Assay for Agonist Androgen Response Element (ARE) (AID 2283379)
Summary of the method: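 Seed CHO-K1 cells; dose compounds for 24 h; add D-luciferin plus ATP in PBS; read luminescence. Signal increase relative to vehicle defines agonist activity, with at least 3 replicate wells per sample.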

[18] = target: Bile acid receptor (Homo sapiens) (UniProt Q96RI1); assay: OT_FXR_FXRSRC1_1440: Odyssey Thera (OT) 24-hour HEK293T Protein-Complementation Assay for Farnesoid X receptor/SRC-1 Co-activator (AID 2283384)
Summary of the method: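 Cell-based binding reporter: interaction of FXR with SRC-1 brings reporter fragments together, giving a fluorescence signal read 24 h after dosing of HEK293T cells.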

[19] = target: guinea pig Sigma Receptor, Non-selective Binding, SIGMAR1 (gene 100135589) (UniProt Q60492); assay: NVS_OR_gSIGMA_NonSelective: NovaScreen (NVS) Nuclear Receptor Binding Assay for guinea pig Sigma Receptor, Non-selective Binding (AID 2283367)
Summary of the method: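 Guinea pig brain membranes, cell-free radioligand binding; read 1 h after dosing by filter-based scintillation counting. Loss of signal vs DMSO baseline taken as displacement. Primary screen single concentration 25 uM in duplicate; actives retested in concentration series.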

[20] = target: Bile acid receptor (Homo sapiens) (UniProt Q96RI1); assay: OT_FXR_FXRSRC1_0480: Odyssey Thera (OT) 8-hour HEK293T Protein-Complementation Assay for Farnesoid X receptor/SRC-1 Co-activator (AID 2283383)
Summary of the method: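 Co-activator recruitment to FXR was measured in living HEK293T cells, where interaction of the two fused partners restored an active fluorescent reporter. Signal gain after 8 h treatment was referenced to DMSO.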

Measured: AC50

Chain of Peroxisome proliferator-activated receptor gamma (Homo sapiens) (P37231 whole entry, looked up, the tested form may be a part): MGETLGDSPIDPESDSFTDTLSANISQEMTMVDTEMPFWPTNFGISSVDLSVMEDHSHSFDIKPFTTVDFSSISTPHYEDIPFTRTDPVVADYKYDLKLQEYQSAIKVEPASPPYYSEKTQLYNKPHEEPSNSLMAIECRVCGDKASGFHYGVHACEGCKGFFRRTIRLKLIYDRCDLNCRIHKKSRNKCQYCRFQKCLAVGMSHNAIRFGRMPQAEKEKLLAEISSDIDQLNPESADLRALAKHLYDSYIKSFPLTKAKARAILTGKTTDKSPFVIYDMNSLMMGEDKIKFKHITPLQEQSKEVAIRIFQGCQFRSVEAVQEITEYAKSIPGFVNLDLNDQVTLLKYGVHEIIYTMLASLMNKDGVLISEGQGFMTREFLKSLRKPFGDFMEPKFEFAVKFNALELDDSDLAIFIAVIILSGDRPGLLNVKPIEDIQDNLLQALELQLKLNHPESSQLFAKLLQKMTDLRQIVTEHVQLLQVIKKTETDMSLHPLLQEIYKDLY
Chain of Agonist Androgen Response Element (ARE), AR (gene 367) (P10275 whole entry, looked up): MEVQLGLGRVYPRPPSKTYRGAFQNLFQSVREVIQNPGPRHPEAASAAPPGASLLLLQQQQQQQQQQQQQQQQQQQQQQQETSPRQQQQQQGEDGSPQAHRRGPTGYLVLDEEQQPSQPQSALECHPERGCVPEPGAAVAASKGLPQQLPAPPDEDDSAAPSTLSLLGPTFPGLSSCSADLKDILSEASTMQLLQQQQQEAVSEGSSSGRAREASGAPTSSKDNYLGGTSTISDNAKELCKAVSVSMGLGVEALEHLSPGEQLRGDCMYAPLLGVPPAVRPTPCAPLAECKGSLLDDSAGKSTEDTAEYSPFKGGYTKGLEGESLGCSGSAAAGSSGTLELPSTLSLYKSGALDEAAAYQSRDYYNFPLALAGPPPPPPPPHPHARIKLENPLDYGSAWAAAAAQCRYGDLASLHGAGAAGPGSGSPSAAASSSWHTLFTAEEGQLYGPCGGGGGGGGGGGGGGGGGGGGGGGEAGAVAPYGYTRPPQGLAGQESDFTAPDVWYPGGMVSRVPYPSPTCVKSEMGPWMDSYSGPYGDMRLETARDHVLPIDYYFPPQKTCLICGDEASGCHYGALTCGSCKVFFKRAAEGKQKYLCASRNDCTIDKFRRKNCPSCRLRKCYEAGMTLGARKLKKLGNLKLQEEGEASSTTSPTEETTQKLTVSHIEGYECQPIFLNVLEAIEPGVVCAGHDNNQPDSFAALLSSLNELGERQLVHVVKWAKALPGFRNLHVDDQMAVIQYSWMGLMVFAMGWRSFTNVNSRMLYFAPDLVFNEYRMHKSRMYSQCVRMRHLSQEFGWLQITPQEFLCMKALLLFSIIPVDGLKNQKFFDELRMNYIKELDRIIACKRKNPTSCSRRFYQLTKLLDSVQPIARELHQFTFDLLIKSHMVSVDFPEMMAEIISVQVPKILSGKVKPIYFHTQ
Chain of Retinoic acid receptor RXR-alpha (Homo sapiens) (P19793 whole entry, looked up, the tested form may be a part): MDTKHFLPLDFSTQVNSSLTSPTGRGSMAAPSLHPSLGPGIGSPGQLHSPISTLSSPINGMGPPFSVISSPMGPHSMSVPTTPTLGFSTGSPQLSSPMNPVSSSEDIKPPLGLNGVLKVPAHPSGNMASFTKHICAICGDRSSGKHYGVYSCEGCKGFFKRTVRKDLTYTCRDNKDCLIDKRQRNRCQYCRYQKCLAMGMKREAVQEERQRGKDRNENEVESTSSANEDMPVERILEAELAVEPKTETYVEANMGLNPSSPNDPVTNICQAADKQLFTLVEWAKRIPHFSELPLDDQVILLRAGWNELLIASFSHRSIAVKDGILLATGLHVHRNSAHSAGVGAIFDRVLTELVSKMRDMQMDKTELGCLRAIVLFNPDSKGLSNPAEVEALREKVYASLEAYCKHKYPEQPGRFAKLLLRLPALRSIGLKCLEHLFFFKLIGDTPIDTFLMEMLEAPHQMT
Chain of Estrogen receptor beta (Homo sapiens) (Q92731 whole entry, looked up, the tested form may be a part): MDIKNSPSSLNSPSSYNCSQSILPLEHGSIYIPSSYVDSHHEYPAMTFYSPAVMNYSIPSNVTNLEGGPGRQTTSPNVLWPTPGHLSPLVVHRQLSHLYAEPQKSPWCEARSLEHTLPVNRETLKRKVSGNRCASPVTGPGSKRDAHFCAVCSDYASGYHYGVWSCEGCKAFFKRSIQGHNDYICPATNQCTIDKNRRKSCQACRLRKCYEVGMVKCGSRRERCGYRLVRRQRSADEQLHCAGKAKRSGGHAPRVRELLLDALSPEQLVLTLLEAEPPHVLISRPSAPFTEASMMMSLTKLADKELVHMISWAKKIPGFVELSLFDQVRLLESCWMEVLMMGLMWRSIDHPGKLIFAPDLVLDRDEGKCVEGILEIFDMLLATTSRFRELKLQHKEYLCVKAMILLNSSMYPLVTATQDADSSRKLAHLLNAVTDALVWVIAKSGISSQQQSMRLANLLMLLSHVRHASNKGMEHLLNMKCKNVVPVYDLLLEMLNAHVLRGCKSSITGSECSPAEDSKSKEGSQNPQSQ
Chain of rat Androgen Receptor (AR), Ar (gene 24208) (P15207 whole entry, looked up): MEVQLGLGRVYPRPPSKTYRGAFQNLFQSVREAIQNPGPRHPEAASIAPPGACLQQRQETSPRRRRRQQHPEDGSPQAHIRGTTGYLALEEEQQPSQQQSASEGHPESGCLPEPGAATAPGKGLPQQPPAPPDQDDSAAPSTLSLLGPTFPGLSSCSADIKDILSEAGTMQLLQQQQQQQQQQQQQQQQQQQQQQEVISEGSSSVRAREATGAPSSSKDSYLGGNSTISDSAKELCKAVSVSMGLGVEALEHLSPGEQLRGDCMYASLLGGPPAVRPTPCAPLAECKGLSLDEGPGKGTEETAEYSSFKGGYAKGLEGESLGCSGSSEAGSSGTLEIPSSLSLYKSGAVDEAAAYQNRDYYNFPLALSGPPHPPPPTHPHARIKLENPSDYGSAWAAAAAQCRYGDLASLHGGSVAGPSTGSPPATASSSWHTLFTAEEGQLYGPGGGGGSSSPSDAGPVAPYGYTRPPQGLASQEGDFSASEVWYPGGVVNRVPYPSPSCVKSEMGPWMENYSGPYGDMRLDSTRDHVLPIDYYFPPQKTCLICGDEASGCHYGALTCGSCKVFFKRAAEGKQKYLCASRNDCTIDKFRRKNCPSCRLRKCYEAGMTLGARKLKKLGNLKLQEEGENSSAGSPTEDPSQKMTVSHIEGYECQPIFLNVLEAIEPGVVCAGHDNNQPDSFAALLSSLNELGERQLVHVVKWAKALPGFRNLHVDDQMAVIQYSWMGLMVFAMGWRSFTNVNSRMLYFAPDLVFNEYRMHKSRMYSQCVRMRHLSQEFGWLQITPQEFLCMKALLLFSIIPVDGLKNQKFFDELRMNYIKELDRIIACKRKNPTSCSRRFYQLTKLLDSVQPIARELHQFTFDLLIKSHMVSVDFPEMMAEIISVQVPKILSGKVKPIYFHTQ
Chain of human Dopamine Transporter (DAT), SLC6A3 (gene 6531) (Q01959 whole entry, looked up): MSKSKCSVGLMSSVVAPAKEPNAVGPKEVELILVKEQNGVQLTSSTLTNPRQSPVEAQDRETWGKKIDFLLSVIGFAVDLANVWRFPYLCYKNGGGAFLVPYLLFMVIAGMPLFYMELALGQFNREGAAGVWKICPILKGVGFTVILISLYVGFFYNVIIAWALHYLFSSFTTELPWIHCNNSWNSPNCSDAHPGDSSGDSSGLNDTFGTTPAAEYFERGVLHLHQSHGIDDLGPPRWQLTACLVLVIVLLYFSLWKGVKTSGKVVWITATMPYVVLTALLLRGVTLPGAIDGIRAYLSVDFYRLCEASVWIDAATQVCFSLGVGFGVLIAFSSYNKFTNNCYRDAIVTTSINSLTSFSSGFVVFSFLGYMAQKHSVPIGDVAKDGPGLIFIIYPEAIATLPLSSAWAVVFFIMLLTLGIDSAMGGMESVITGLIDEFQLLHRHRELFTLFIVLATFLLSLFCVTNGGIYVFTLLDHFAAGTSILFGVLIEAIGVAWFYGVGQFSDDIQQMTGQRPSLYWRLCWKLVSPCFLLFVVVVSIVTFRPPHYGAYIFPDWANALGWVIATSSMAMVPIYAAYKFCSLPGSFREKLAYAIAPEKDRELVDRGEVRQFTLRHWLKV
Chain of Bile acid receptor (Homo sapiens) (Q96RI1 whole entry, looked up, the tested form may be a part): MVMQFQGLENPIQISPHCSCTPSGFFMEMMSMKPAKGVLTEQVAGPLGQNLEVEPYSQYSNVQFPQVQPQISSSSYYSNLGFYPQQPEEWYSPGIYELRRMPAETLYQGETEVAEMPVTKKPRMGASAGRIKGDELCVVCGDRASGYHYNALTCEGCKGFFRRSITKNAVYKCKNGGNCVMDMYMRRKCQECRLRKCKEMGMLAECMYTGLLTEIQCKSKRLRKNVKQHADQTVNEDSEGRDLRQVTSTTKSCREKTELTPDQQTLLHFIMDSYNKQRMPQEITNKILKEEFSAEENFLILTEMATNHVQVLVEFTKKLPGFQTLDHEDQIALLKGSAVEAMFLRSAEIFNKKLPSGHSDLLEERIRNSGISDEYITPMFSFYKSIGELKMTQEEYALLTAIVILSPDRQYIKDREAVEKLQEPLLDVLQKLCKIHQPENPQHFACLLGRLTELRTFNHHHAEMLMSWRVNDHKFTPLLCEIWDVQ
Chain of guinea pig Sigma Receptor, Non-selective Binding, SIGMAR1 (gene 100135589) (Q60492 whole entry, looked up): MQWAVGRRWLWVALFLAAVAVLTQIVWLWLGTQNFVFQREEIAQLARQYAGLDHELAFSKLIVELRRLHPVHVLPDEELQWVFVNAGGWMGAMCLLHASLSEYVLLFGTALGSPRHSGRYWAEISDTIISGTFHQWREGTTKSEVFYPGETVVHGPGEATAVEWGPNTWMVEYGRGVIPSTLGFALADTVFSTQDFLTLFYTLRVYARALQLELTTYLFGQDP

CC(C)(C)c1ccccc1O
inactive: [1] | [2] | [3] | [4] | [5] | [6] | [7] | [8]

Cc1ccccc1OP(=O)(Oc1ccccc1)Oc1ccccc1
active: [1] 13.9 µM | [2] 2.25 µM

N#CCCC(Br)(C#N)CBr (configuration not stated)
inactive: [9] | [10] | [11] | [5] | [6]
active: [1] 7.56 µM | [3] 11.9 µM

Cc1cc(C(C)(C)c2ccc(O)c(C)c2)ccc1O
inactive: [12] | [7] | [8]
active: [1] 6.35 µM | [2] 1.62 µM | [9] 8.57 µM | [13] 5 µM

Oc1cc(Cl)c(Cl)cc1Cl
active: [9] 10.8 µM | [3] 75.1 µM | [4] 78.3 µM | [5] 81.6 µM and 83.4 µM
inactive: [14] | [4] | [6] | [15]

OC(Cc1ccccc1Cl)(Cn1[nH]cnc1=S)C1(Cl)CC1 (configuration not stated)
inactive: [12] | [7] | [8] | [13]

O=C1C=CC(=O)c2ccccc21
inactive: [12]
active: [1] 5.42 µM | [16] 28.9 µM

Oc1ccc(Cc2ccc(O)cc2)cc1
active: [1] 10.1 µM | [2] 9.05 µM | [9] 25 µM

O=[N+]([O-])c1ccc(Nc2ccccc2)cc1
inactive: [7]
active: [1] 4.24 µM | [2] 5.62 µM | [9] 20.4 µM | [8] 1.42 µM

O=S1(=O)OC(c2cc(Br)c(O)c(Br)c2)(c2cc(Br)c(O)c(Br)c2)c2ccccc21
inactive: [3] | [10] | [11] | [18]
active: [12] 3.11 µM | [14] 2.87 µM | [17] 0.214 µM | [4] 71.9 µM | [5] 14.4 µM | [6] 46.5 µM | [15] 51.9 µM

Nc1c(Oc2ccccc2)cc(O)c2c1C(=O)c1ccccc1C2=O
inactive: [12]

CCOP(=O)(OCC)OC(=CCl)c1ccc(Cl)cc1Cl
active: [19] 10.9 µM | [1] 25 µM | [2] 25 µM | [8] 5.16 µM
inactive: [7]

O=C(O)COc1cc(Cl)c(Cl)cc1Cl
inactive: [17] | [3] | [20] | [5] | [6]
active: [14] 7.47 µM

O=C(CCl)Nc1ccccc1
active: [10] 84.8 µM
inactive: [14] | [17] | [3] | [11] | [20] | [6]

COCCl
inactive: [3] | [20] | [18] | [6]
active: [14] 4.2 µM | [17] 1.22 µM

Oc1c(Br)cc(Br)cc1Br
active: [8] 36 µM
inactive: [14] | [3] | [10] | [11] | [4] | [5] | [6]

CC(C)N(C(=O)CCl)c1ccccc1
inactive: [14] | [17] | [3] | [10] | [11] | [6]
active: [1] 11.8 µM | [2] 11.1 µM

O=[N+]([O-])c1ccc(Cl)c([N+](=O)[O-])c1
inactive: [14] | [17] | [6]
active: [12] 3.07 µM | [10] 8.64 µM

CCOC(=O)CCN(SN(C)C(=O)Oc1cccc2c1OC(C)(C)C2)C(C)C
active: [19] 15.8 µM | [9] 9.18 µM

CCCCCCCCCCCCN(C)C
inactive: [9] | [3] | [10] | [11] | [20] | [18] | [5] | [6] | [15] | [7] | [8]
active: [19] 1.51 µM

CCOCn1c(-c2ccc(Cl)cc2)c(C#N)c(Br)c1C(F)(F)F
active: [3] 12.6 µM | [20] 12.3 µM | [18] 3.05 µM | [4] 9.59 µM | [5] 25.2 µM | [7] 6.2 µM | [8] 13.2 µM
inactive: [14] | [10] | [11] | [6]

O=C1c2ccccc2C(=O)C1C(=O)C(c1ccccc1)c1ccc(Cl)cc1 (configuration not stated)
active: [12] 4.96 µM | [14] 16.2 µM | [4] 50 µM | [5] 73.2 µM
inactive: [17] | [10] | [11] | [6]
